Bioassay records: PubChem, National Center for Advancing Translational Sciences (NCATS)
A selection: hits, their analogues and other compounds. The true share with any hit is near 9.9%.
KB-3-1 cytotox = KB-3-1 parental cell cytotoxicity. 400,000 tested, 1.4% active. KB-3-1 viability, CellTiter-Glo ATP luminescence, 72 h. AID 1347075. Potency, µM (highest dose often 46.1 µM), hits mostly cytotoxic; note: nearly all actives have a fitted effect of over 60% in size
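Luminescent ATP read-out (CellTiter-Glo) measures survival of drug-naive KB-3-1 cells after 72 h compound exposure at 37 °C. Titration series was screened from lowest to highest concentration, with DMSO vehicle plates as background controls.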
IL1B secr inh = inflammasome signaling inhibition, IL-1 beta readout. THP-1 LPS/ATP IL-1B secretion, AlphaLISA, 16 h; active compounds read low. activity change, % at 57.5 µM. 360,000 tested, 4.7% active. AID 743279; in the data active = activity change below about -50%; inconclusive = mostly about -30% to -49%
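Secreted IL-1B measured by AlphaLISA bead assay after 16 h compound exposure of THP-1 cells; compounds (final up to 57.5 uM) added 1 h before LPS (250 ng/mL) and ATP (1.25 mM) stimulation; lower signal means less secretion.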
MCF10A rerep = inducers of DNA re-replication in MCF 10A breast cells; MCF 10A DNA re-replication, Hoechst nuclear intensity, 48 h; 350,000 tested, 2.9% active; Potency, µM (series often up to 46.1 µM), actives largely listed as activators; note: nearly all actives have a fitted effect of over 50% in size
KB-V1 cytotox = kills drug-selected multidrug resistant KB-V1 cells; KB-V1 MDR cells viability, CellTiter-Glo, 72 h; Potency, µM (titrated, usually from 46.1 µM), usual class: cytotoxic; 400,000 tested, 3.4% active; note: nearly all actives have a fitted effect of over 60% in size
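KB-V1 cells (P-gp-expressing MDR subline of KB-3-1) in phenol-red-free DMEM with 10% FBS were exposed to library compounds over a concentration series for 72 h at 37 degrees C. Viability read by CellTiter-Glo luminescence; concentration-effect curves fitted after normalization.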
SW480 rereplic = DNA re-replication induction in SW480 cells. SW480 DNA re-replication, Hoechst DNA content imaging, 48 h. Potency, µM (titrated, usually from 46.1 µM), usual class: activators. 340,000 tested, 1.8% active. AID 624297; note: nearly all actives have a fitted effect of over 55% in size
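Image-based read-out: total Hoechst fluorescence of nuclei (405 nm excitation, 500-530 nm emission), with hits raising the fraction of high-intensity nuclei. SW480 colon cells incubated 48 hr with compounds at 37 C.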
Hits are given with their value; n = inactive; u = inconclusive; x = no result shown; ! = a repeat was not active; [ ] = dose if it differs, or a comment. Unless noted, calls come from the whole dose curve; as a rule, active = well fitted curve in the direction sought with a large enough effect; inconclusive = small, poorly fitted or top-dose-only effect, or another doubt; inactive = no such curve, though single readings can be large; an effect the other way counts as inactive or inconclusive.

SMILES	KB-3-1 cytotox	IL1B secr inh	MCF10A rerep	KB-V1 cytotox	SW480 rereplic
CN(C)CCN(C(=O)c1cccc(Cl)c1)c1nc2c(Cl)cccc2s1	n	n	n	n	n
Cn1c2ccccc2c2ncn(Cc3ccco3)c(=O)c21	n	n	n	u	n
COc1cc(CNn2nnnc2N)cc(Br)c1OCc1c(Cl)cccc1Cl	u	n	n	20.6µM	n
Cc1csc(NC(=O)c2cccn2C)n1	n	n	u	n	n
COc1cccc2sc(Nc3nc(-c4ccncc4)cs3)nc12	5.8µM	n	21µM	8.2µM	u
Cc1ccc2nc(/C=C/c3ccc(N(C)C)cc3)ccc2c1	n	x	x	u	x
N#C/C(=C\c1ccncc1)c1ccccn1	u	-100	u	u	u
COC(CNC(=O)C1CCCN(S(=O)(=O)c2c(C)noc2/C=C/c2cccs2)C1)OC (stereo not given)	n	n	3.66µM	n	n
CCOc1ccc(CC(=O)N2CCN=C2SCc2ccc([N+](=O)[O-])cc2)cc1	n	-97	n	u	n
COc1cccc(NC(=S)N(CCCN2CCCC2)Cc2cccn2Cc2ccc(Cl)cc2)c1	u	u	n	u	u
Cc1ccc(C2C(C(=O)c3cccs3)=C(O)C(=O)N2c2nnc(C)s2)cc1 (stereo not given)	n	n	n	n	n
O=C(Oc1ccc(-c2nnco2)cc1)c1ccc(Br)o1	n	n	n	n	n
O=C(O)c1nc(-c2ccccc2)c(C(=O)NC2CC2)[nH]1	n	n	x	u	x
COc1ccc2c(-c3ccccc3)cc(SCC(=O)N(C)C)nc2c1	n	-68.3	n	n	n
N#Cc1c(Cl)nsc1NN	n	-63.7	n	n	n
CCCOCc1ccc(O)c2ncccc12	u	n	n	u	5.8µM
c1ccc(C2=Nn3c(nnc3-c3ccncc3)SC2)cc1	n	n	n	n	u
Cc1ccc(NC(=O)CSCc2cc(=O)n3cc(C)sc3n2)cc1	n	n	n	n	u
N#Cc1nc(-c2ccc(OCc3ccccc3)cc2)oc1NCc1cccnc1	n	u	n	n	n
O=C1C(c2ccncc2)N(CCC2=CCCCC2)C(=O)CN1C1CCCCC1 (stereo not given)	n	n	n	11µM	n
CC(=O)C1=C(C)NC(SCC(=O)c2ccc(Cl)cc2Cl)=C(C#N)C1c1ccco1 (stereo not given)	n	-54	n	n	n
Fc1ccc(-c2nc(-c3cccs3)[nH]c2-c2ccc(F)cc2)cc1	18µM	-63	u	16µM	n
Cc1ccc(-n2c(-c3ccc(Cl)cc3)c[n+]3c2CCC3)cc1	4.6µM	n	n	n	n
Cc1ccccc1-c1noc(N)c1C#N	n	n	16µM	u	5.2µM
Cc1ccc(Nc2nc3ccccc3[nH]2)nc1	u	-52.9	n	u	n
SMILES	KB-3-1 cytotox	IL1B secr inh	MCF10A rerep	KB-V1 cytotox	SW480 rereplic
O=C(CN1CCC(Cc2ccccc2)CC1)NCCc1ccc(F)cc1	n	-69	u	u	u
O=C(C1CC1)N1CCN(c2nc3ccccc3s2)CC1	n	n	n	u	n
N#C/C(=C\c1cn(CCOc2ccccc2)c2ccccc12)C(=O)NCc1cccs1	n	n	u	u	16.4µM
COc1cc2[nH]c(=S)nc(NCc3cccs3)c2cc1OC	n	n	n	n	n
CCCCOCCCNC(=O)C[C@@H]1C[C@@]2(C(=O)OC)CCCCC=C2N(Cc2cccc3ccccc23)C1=O	u	-51	x	u	x
CCCC(=O)N(Cc1cc(=O)[nH]c2ccccc12)c1ccc(C)cc1C	n	n	n	n	n
C=CCN(Cc1ccc(OC)c(OC)c1)C(=O)c1cc2cc(F)ccc2[nH]1	n	n	n	n	n
c1ccc(CNc2nc(NCC3CC3)nc3cc(-c4ccccc4)sc23)cc1	u	-116	x	n	x
N#Cc1nc(N2CCCC2)nc(N2CCCC2)n1	u	-91.5	u	n	n
CCc1nnc(NC(=O)CCC(=O)N2CCC(Cc3ccccc3)CC2)s1	u	n	n	u	n
CCCc1c(-c2ccc(F)cc2)ncn1CCc1ccccc1OC	u	n	x	u	x
CN(CC(=O)Nc1ccc(F)cc1)C(=O)c1ccc2ccccc2n1	n	n	n	n	5.2µM
CCc1cccc(C)c1NS(=O)(=O)c1ccc2c(c1)CC(C)N2C(=O)C1CC1 (stereo not given)	n	x	x	u	x
COc1cc(/C=C/c2[nH]c(=O)[nH]c(=O)c2[N+](=O)[O-])ccc1OCCC(C)C	n	n	u	n	u
CCCc1nc2c(sc3nc4c(cc32)COC(C)(C)C4)c(=O)n1Cc1ccco1	n	n	n	u	n
COCCCn1c(C(=O)NCCN2CCOCC2)cc2c(=O)n3cccc(C)c3nc21	u	n	u	u	u
CN(C(=O)c1cccc(NC(=O)Cc2ccc(NC(=O)C3CCCN(C(=O)CCc4ccccc4)C3)cc2)c1)C1CCC1 (stereo not given)	n	n	u	n	n[9.22 µM]
C=CCn1c(SCc2csc(-c3ccc(C)cc3)n2)nnc1-c1ccccc1OC	n	u	u	13µM	x
O=C(NCCCN1CCCCCC1)c1ccc2c(Cl)c3c(nc2c1)CCCC3	u	-71	u	n	n
CCSC1=N/C(=C\c2cccnc2)C(=O)N1c1ccccc1	n	n	u	18.4µM	u
COc1ccc(C)c(-n2c(=O)n(Cc3ccccc3)c(=O)c3[nH]cnc32)c1	n	n	n	n	n
COc1cccc(-n2nnc3c(=O)n(Cc4ccccc4Cl)cnc32)c1	n	n	n	18µM	n
Cc1ccc(C(=O)N2c3ccccc3Sc3ccccc32)cc1	u	n	x	u	x
c1ccc(OCCNc2nc(NCC3CC3)nc3cc(-c4ccccc4)sc23)cc1	u	-106	x	u	x
CCOc1ccc(NC(=O)C2CCN(C(=O)C3CC(=O)N(c4ccc(C)cc4)C3)CC2)cc1 (stereo not given)	n	n	n	n	n
COc1ccc(S(=O)(=O)N2CCOC23CCN(S(=O)(=O)c2ccccc2)CC3)cc1	n	n	n	n	7.3µM
O=C(COc1cccc(Cl)c1)Nc1ccc2c(c1)CCC2	n	n	n	n	n
CCOc1ccc(N(CC(=O)NC2CCCC2)C(=O)CSc2nnc(COc3ccccc3)o2)cc1	n	-55	n	n	n
COc1ccc(CCNC(=O)c2cc3c(=O)n4ccccc4nc3n(C3CCCCC3)c2=N)cc1OC	n	n	n	u	n
O=C(CSc1nc(Nc2ccccc2)nc(N2CCOCC2)n1)Nc1ccc2c(c1)OCCO2	n	u	18µM	n	n
